# Data published in PubChem BioAssay.
# Values without a mark were called inactive. The list shows a part of the results. Activity calls are given as the source filed them.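 How the source made its calls, unless noted: active means inhibition above the mean of solvent-only control wells plus 3 SD, cutoff set per campaign (cut at about 13% in these data); inactive means the rest.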
# Legend:
# [1] = blockers of IL-6 STAT3 signaling – U3A cells, luciferase, luminescence, confirmation (AID 1265;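 active means inhibition above the hit cutoff computed for the primary STAT3 screen, cut at about 44% in these data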;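 further: 0% = IL-6 plus DMSO and 100% = IL-6 plus nifuroxazide control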); conditions: IL-6 STAT3 luciferase reporter, at 5.7 µM, hits give high values, cell line lacks STAT1
# [2] = inhibition of TNF-alpha-driven NF-kB transcription – cell-based, HEK293T, luciferase, TNF-alpha stimulus, counter-screen for STAT3 inhibitor project, confirmation (AID 1308); conditions: HEK293T NF-kB luciferase reporter, TNF-alpha induced; at 5.7 µM; hits give high values;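 further: 0% = TNF-alpha with DMSO and 100% = TNF-alpha with MG high control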
# [3] = inhibition of STAT1-driven transcription – cell-based, NIH 3T3, luciferase luminescence, IFN-gamma, counter-screen for STAT3 inhibitor project, confirmation (AID 1317;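 active means inhibition above the mean plus 3 SD of solvent-only control wells, limit set per screening run, cut at about 16% in these data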;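 further: 0% = DMSO with IFN-gamma and 100% = nifuroxazide control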); conditions: NIH 3T3 STAT1-luciferase reporter, IFN-gamma induced, at 5.7 µM, hits give high values
# [4] = biological target: Platelet-activating factor acetylhydrolase (Homo sapiens) (UniProt Q13093); test: inhibition of plasma PAF acetylhydrolase – biochemical, fluorescence polarization, human, confirmation (AID 463230;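 active means mean inhibition of the triplicate above the hit cutoff set for the earlier primary screen, cut at about 25% in these data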;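 further: 0% = enzyme with DMSO and 100% = wells lacking pPAFAH enzyme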); conditions: recombinant pPAFAH, FP-Rh probe fluorescence polarization; at 3.39 µM; hits give high values
# [5] = reduced OD of T4-infected AddAB+ E. coli – absorbance, E. coli V3065, T4 phage, triplicate, AddAB inhibitor project, confirmation (AID 488942;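 active means mean inhibition above a set limit taken from the earlier primary screen, cut at about 13% in these data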;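 further: higher means less bacterial growth since AddAB block lets phage replicate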); conditions: E. coli V3065 expressing H. pylori AddAB, at 11.9 µM, hits give high values, T4 phage with gene 2 nonsense mutations
# [6] = reduced OD of phage-infected RecBCD+ V66 E. coli – absorbance, mutant T4 phage, counter-screen for AddAB inhibitor project (AID 488955;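 active means mean inhibition above the mean of solvent-only control wells plus 3 SD, cut at about 4% in these data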;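 further: optical density read after an 18 h incubation at 37 °C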); conditions: OD growth, at 11.9 µM, hits give high values
# [7] = bacterial growth inhibitors – absorbance, counter-screen for AddAB inhibitor project, confirmation (AID 488956; in the data active means inhibition above about 25%); conditions: bacterial viability, absorbance (AddAB counterscreen); at 11.9 µM; hits give high values
# [8] = biological target: Nuclear receptor coactivator 3 (Homo sapiens) (UniProt Q9Y6Q9); test: NCOA3 GAL4-fusion reporter inhibition – cell-based, luminescence, quadruplicate, confirmation (AID 588792;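 active means mean inhibition over 43.08%, the solvent-only control mean plus 3 SD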;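 further: 0% = DMSO treated cells and 100% = gossypol at 36 µM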); conditions: HEK293 GAL4-SRC3 luciferase reporter, at 3.6 µM, hits give high values
# [9] = test system: transactivating tegument protein VP16 (Human herpesvirus 1), Gal4-VP16 luciferase reporter; test: repression of VP16-driven luciferase reporter – cell-based, luminescence, high throughput, counter-screen for SRC3 inhibitor project (AID 588794; in the data active means inhibition above about 30%); conditions: mammalian cells, at 3.6 µM, hits give high values
# [10] = biological target: Nuclear receptor coactivator 1 (Homo sapiens) (UniProt Q15788); test: NCOA1 GAL4-fusion reporter inhibition – cell-based, luminescence, quadruplicate, confirmation (AID 588820;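 active means mean inhibition above 46.68%, the untreated control wells mean plus 3 SD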;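 further: 0% = DMSO wells and 100% = gossypol 36 µM treated wells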); conditions: HEK293 GAL4-SRC1 luciferase reporter, at 3.6 µM, hits give high values
# [11] = repression of VP16-driven luciferase reporter – cell-based, luminescence, high throughput, counter-screen for SRC1 inhibitor project (AID 588824; in the data active means inhibition above about 25%); conditions: cell-based VP16 transactivation luciferase luminescence; at 3.6 µM; hits give high values
# [12] = biological target: Photoreceptor-specific nuclear receptor (Homo sapiens) (UniProt Q9Y5X4); test: retest of NR2E3-NCOR disrupting agonists – cell-based, luminescence, CHO-S two-hybrid, confirmation (AID 624378;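 active means average inhibition above a cutoff equal to the mean inhibition of all tested compounds plus one SD, cut at about 70% in these data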;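 further: 0% = DMSO in NR2E3 cells and 100% = DMSO in cells lacking NR2E3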); conditions: CHO-S mammalian two-hybrid NR2E3-NCOR, luciferase luminescence; at 3.98 µM; hits give high values
# [13] = nonselective effects on VP16 transactivation – cell-based, luminescence, CHO-S, high throughput, counter-screen for NR2E3 agonist project, confirmation (AID 624379;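 active means mean inhibition above a cutoff equal to the average over all tested compounds plus one standard deviation, cut at about 70% in these data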;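 further: 0% = DMSO with VP16-transfected cells and 100% = DMSO with cells lacking VP16; higher means less reporter light so more repression of VP16 activity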); conditions: CHO-S GAL4-VP16 luciferase reporter, at 3.98 µM, hits give high values
# [14] = StAR promoter reporter inhibitors, counter-screen for LRH-1 inverse agonist project, cell-based, luminescence, high throughput (AID 651611; in the data active means inhibition above about 28%); conditions: StAR promoter luciferase reporter counterscreen, at 3.6 µM, hits give high values
# [15] = biological target: Nuclear receptor subfamily 5 group A member 2 (Homo sapiens) (UniProt O00482); test: NR5A2 activity suppression in reporter cells – cell-based, luminescence, confirmation (AID 651613; in the data active means inhibition above about 42%;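 further: HEK293T cells co-transfected with LRH-1 and StAR promoter luciferase reporter; 0% = vehicle wells and 100% = parental cells lacking receptor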); conditions: cell-based LRH-1 luciferase reporter, inverse agonism; at 3.6 µM; hits give high values
# [16] = biological target: Steroidogenic factor 1 (Homo sapiens) (UniProt Q13285); test: inverse agonism at SF1 nuclear receptor – cell-based, luminescence, high throughput, counter-screen for LRH-1 inverse agonist project (AID 651614; in the data active means inhibition above about 44%;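 further: cells cotransfected with StAR promoter reporter and SF1 expression vector; 0% = vehicle on cells with receptor and 100% = vehicle on cells lacking receptor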); conditions: cell-based SF1 luciferase reporter, at 3.6 µM, hits give high values
# [17] = compounds suppressing VP16-driven luciferase signal – cell-based, luminescence, high throughput, counter-screen for LRH-1 inverse agonist project (AID 651615; in the data active means inhibition above about 33%); conditions: Gal4-VP16 luciferase reporter cells, at 3.6 µM, hits give high values
# [18] = VP16-driven transactivation reporter suppression – cell-based, luminescence, HEK293, counter-screen for COUP-TFII antagonist project (AID 687007; in the data active means inhibition above about 13%); conditions: HEK293 Gal4-VP16 luciferase reporter, at 8.5 µM, hits give high values
# [19] = biological target: COUP transcription factor 2 (Homo sapiens) (UniProt P24468); test: retest of COUP-TFII reporter suppressors – cell-based, luciferase reporter, HEK293, triplicate, confirmation (AID 687008;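 active means mean inhibition over three repeats above a set limit taken from the earlier primary screen, cut at about 38% in these data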;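 further: 100% = cells given the luciferase reporter alone without the COUP-TF2 vector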); conditions: HEK293 NGFI-A luciferase reporter, luminescence; at 8.5 µM; hits give high values
# [20] = biological target: Serine protease HTRA1 (Homo sapiens) (UniProt Q92743); test: confirming inhibition of human HTRA1 – biochemical, fluorescence polarization, confirmation (AID 540248;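 active means mean inhibition over three repeats above a set limit taken from the earlier primary screen, cut at about 37% in these data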;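 further: 0% = HTRA1 with DMSO and 100% = wells lacking HTRA1; inhibitors block probe binding so polarization drops and inhibition rises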); conditions: recombinant HTRA1, FP-rhodamine activity-based probe, at 5.96 µM, hits give high values
# [21] = test system: DAF-12 nuclear receptor (Heterodera glycines), GAL4-LBD fusion; test: hgDAF-12 GAL4 fusion reporter activation, retest – cell-based, luminescence, HEK293, GAL4-LBD fusion, confirmation (AID 743050;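 active means mean activation over triplicate wells above the hit cutoff derived from the earlier primary screen, cut at about 11% in these data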;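 further: 0% = DMSO low control and 100% = 2 mM sodium butyrate high control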); conditions: HEK293 GAL4-hgDAF12 luciferase reporter, agonist mode; at 6.8 µM; hits give high values; percent of butyrate response
# [22] = biological target: Oxysterols receptor LXR-beta (Homo sapiens) (UniProt P55055); test: nonspecific reporter activation via LXR – cell-based, luminescence, HEK293, H. glycines campaign, counter-screen for hgDAF-12 agonist project, confirmation (AID 743051;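 active means mean activation of the triplicate above a set limit carried over from the primary screen, none filed active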); conditions: HEK293 Gal4-LXR luciferase reporter, 24 h; at 6.8 µM; hits give high values
# [23] = biological target: Oxysterols receptor LXR-beta (Homo sapiens) (UniProt P55055); test: nonspecific reporter activation via LXR – cell-based, luminescence, HEK293, H. contortus campaign, counter-screen for hcDAF-12 agonist project, confirmation (AID 743027;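 active means mean percent activation of the reporter above a cutoff set as the average over tested compounds plus their standard deviation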); conditions: HEK293 Gal4-LXR tk-luc reporter, 24 h, at 6.8 µM, hits give high values, normalized: DMSO 0%, positive control 100%
# [24] = test system: Nuclear hormone receptor DAF-12 (Haemonchus contortus); test: hcDAF-12 luciferase reporter activation, retest – cell-based, luminescence, HEK293, lit1-tk-luc, triplicate, confirmation (AID 743032;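 active means mean activation across triplicate tests above the threshold derived from the earlier primary screen, cut at about 5.5% in these data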;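 further: 0% = DMSO only wells and 100% = 3 µM Δ7-dafachronic acid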); conditions: HEK293 hcDAF-12 lit1-tk-luc reporter, at 6.8 µM, hits give high values, % of Δ7-dafachronic acid response
# [25] = biological target: Galanin receptor type 2 (Homo sapiens) (UniProt O43603); test: blockers of human galanin receptor 2 – cell-based, confirmation (AID 866; in the data active means inhibition above about 27%;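 further: cells stimulated with galanin at about its EC80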); conditions: GALR2-expressing cells, antagonist mode, at 4 µM, hits give high values
# [26] = nonspecific BLA reporter inhibition – CHO NFAT-bla cells, FRET readout, counter-screen for GALR2 antagonist project, confirmation (AID 867;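 active means inhibition above the mean inhibition across tested compounds plus 3 SD, cut at about 27% in these data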;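 further: 0% = 500 nM thapsigargin stimulated wells and 100% = unstimulated BSA only wells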); conditions: beta-lactamase FRET, thapsigargin-stimulated, at 4.2 µM, hits give high values
# [27] = biological target: Peroxisome proliferator-activated receptor gamma (Homo sapiens) (UniProt P37231); test: retested PPARg-SRC-2 recruitment enhancers – biochemical, HTS, confirmation (AID 1297; in the data active means activation above about 22%;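 further: 0% = vehicle alone and 100% = reference agonist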); conditions: biochemical SRC-2 recruitment by PPARgamma; at 8 µM; hits give high values
# [28] = biological target: Peroxisome proliferator-activated receptor gamma (Homo sapiens) (UniProt P37231); test: retest of SRC-1 recruitment enhancers for PPARgamma – biochemical, confirmation (AID 1300; in the data active means activation above about 20%;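 further: 0% = vehicle wells and 100% = reference agonist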); conditions: PPARgamma–SRC-1 coactivator recruitment biochemical assay; at 8 µM; hits give high values
# [29] = biological target: Peroxisome proliferator-activated receptor gamma (Homo sapiens) + Nuclear receptor coactivator 3 (Homo sapiens) (UniProt P37231+Q9Y6Q9); test: agonists promoting SRC-3 binding to PPARgamma – biochemical, confirmation (AID 1301; in the data active means activation above about 24%;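 further: 0% = vehicle wells and 100% = reference agonist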); conditions: biochemical PPARgamma-SRC-3 coactivator recruitment, agonist mode; at 8 µM; hits give high values
# Sequence of Peroxisome proliferator-activated receptor gamma (Homo sapiens) + Nuclear receptor coactivator 3 (Homo sapiens) (P37231 whole entry, looked up): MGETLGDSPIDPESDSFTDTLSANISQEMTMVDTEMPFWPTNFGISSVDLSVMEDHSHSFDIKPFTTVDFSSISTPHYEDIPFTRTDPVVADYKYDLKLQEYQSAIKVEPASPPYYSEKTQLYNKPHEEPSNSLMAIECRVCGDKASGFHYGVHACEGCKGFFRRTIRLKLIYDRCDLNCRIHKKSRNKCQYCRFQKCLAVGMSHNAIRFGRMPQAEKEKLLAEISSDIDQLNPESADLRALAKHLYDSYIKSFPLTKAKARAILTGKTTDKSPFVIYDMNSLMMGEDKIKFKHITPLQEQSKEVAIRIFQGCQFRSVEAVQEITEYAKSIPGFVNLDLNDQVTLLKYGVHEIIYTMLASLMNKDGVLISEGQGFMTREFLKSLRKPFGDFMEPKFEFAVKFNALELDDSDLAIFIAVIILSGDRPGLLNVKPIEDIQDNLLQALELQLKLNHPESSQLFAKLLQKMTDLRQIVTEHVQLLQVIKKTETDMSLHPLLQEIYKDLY
# Sequence of Peroxisome proliferator-activated receptor gamma (Homo sapiens) + Nuclear receptor coactivator 3 (Homo sapiens) (Q9Y6Q9 whole entry, looked up): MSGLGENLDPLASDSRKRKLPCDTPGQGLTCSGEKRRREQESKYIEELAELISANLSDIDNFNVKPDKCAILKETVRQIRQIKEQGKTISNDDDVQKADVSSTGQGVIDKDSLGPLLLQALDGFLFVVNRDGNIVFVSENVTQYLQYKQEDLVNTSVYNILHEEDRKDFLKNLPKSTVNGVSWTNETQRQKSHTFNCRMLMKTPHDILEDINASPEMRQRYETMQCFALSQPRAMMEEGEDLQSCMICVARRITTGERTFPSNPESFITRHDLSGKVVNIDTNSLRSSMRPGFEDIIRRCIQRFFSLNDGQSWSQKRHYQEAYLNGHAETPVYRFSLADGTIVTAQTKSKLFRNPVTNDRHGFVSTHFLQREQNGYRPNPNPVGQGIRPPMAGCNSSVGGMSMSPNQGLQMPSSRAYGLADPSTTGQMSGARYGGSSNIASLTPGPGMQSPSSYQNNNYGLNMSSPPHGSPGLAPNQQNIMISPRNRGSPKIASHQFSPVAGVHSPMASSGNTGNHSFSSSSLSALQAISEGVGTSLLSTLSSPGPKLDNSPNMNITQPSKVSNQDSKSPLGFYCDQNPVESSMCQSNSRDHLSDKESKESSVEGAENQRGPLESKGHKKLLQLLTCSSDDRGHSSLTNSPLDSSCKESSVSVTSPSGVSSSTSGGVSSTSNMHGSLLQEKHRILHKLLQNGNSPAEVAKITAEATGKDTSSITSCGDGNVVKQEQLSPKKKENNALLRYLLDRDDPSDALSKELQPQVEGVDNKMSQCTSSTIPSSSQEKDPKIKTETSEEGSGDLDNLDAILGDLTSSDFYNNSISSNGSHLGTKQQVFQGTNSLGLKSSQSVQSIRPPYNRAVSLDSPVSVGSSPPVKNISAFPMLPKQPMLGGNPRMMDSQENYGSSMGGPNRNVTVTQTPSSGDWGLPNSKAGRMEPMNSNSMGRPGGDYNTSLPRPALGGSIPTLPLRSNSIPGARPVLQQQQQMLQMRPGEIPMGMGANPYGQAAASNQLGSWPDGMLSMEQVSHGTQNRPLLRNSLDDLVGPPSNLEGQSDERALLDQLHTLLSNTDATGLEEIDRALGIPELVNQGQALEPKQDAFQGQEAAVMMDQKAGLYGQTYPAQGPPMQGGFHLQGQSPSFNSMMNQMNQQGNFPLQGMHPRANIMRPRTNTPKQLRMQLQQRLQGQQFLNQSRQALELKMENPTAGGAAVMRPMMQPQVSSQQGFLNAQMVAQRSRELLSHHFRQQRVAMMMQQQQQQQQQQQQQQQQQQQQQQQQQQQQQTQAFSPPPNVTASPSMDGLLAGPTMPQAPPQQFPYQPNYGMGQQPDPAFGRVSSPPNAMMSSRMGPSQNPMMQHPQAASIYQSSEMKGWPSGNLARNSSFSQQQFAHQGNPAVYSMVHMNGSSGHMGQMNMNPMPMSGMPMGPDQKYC
# Sequence of Photoreceptor-specific nuclear receptor (Homo sapiens) (Q9Y5X4 whole entry, looked up): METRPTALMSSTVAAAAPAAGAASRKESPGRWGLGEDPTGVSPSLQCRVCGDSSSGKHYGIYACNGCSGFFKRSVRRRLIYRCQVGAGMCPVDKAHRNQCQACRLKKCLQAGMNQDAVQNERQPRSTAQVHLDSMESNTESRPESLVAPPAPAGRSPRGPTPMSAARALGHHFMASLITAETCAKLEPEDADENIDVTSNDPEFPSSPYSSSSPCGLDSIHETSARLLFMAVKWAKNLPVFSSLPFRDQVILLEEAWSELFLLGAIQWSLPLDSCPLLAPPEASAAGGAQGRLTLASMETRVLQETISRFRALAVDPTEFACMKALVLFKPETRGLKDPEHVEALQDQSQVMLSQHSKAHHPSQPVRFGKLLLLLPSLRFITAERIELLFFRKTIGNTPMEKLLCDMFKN
# Sequence of Oxysterols receptor LXR-beta (Homo sapiens) (P55055 whole entry, looked up, the tested form may be a part): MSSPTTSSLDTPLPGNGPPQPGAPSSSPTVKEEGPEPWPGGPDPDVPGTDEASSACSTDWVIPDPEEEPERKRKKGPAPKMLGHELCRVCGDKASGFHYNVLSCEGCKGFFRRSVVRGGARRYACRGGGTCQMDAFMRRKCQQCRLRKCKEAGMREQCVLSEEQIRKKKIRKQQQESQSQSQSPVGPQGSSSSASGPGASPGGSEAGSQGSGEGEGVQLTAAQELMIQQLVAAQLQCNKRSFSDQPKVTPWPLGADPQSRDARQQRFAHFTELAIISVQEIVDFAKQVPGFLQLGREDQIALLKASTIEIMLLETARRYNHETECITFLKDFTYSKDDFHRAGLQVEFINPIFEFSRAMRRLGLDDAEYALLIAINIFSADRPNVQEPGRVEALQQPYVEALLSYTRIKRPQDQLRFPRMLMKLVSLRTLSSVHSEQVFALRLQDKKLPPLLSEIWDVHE
# Sequence of Peroxisome proliferator-activated receptor gamma (Homo sapiens) (P37231 whole entry, looked up): as the sequence (P37231 whole entry, looked up) above
# Sequence of COUP transcription factor 2 (Homo sapiens) (P24468 whole entry, looked up): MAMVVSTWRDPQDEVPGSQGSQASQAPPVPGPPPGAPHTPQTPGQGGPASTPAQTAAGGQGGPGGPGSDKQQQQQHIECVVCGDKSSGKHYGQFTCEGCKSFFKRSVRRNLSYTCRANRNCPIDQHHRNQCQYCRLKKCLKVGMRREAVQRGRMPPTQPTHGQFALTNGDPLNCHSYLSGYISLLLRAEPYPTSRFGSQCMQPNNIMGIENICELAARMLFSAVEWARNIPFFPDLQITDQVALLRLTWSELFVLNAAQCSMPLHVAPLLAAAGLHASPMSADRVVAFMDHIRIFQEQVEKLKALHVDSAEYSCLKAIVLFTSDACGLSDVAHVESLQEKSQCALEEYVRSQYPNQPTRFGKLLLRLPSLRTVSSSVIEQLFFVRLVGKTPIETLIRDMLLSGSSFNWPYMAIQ
# Sequence of Nuclear receptor subfamily 5 group A member 2 (Homo sapiens) (O00482 whole entry, looked up): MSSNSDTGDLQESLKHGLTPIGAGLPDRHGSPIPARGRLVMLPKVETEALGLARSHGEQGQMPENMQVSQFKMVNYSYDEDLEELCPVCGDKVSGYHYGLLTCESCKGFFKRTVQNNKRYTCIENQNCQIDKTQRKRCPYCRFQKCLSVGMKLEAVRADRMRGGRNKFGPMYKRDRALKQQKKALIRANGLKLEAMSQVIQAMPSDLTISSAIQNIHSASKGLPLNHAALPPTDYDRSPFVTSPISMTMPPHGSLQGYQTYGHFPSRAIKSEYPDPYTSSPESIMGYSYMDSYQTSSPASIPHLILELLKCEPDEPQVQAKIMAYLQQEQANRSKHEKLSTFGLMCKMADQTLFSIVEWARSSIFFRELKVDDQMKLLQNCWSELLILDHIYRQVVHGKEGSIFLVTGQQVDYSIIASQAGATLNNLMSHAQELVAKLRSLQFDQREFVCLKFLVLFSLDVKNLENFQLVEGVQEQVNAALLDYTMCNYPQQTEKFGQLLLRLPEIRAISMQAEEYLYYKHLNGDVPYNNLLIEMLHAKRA
# Sequence of Steroidogenic factor 1 (Homo sapiens) (Q13285 whole entry, looked up, the tested form may be a part): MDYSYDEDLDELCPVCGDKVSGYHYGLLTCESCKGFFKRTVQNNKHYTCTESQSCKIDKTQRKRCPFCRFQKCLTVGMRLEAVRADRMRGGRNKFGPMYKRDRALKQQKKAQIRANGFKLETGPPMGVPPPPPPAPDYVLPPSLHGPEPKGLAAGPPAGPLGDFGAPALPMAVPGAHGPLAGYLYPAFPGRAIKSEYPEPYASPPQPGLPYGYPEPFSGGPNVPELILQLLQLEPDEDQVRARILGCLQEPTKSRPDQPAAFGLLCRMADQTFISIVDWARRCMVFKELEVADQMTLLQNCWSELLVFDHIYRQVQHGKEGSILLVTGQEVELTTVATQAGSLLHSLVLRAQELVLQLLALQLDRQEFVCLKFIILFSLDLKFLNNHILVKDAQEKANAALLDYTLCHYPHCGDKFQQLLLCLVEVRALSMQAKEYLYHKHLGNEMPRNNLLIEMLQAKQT
# Sequence of Nuclear receptor coactivator 3 (Homo sapiens) (Q9Y6Q9 whole entry, looked up, the tested form may be a part): as the sequence (Q9Y6Q9 whole entry, looked up) above
smiles,measurement,setting,value
CCN1/C(=C\c2ccc3ccccc3[n+]2CC)Sc2cc(C)ccc21,inhibition,[1],86.2% (active)
same,inhibition,[2],33.4% (active)
same,inhibition,[3],19% (active)
same,inhibition,[4],2.61%
same,inhibition,[5],34.1% (active)
same,inhibition,[6],5.58% (active)
same,inhibition,[7],16.1%
same,inhibition,[8],35.8%
same,inhibition,[9],70.5% (active)
same,inhibition,[10],32.7%
same,inhibition,[11],67.9% (active)
same,inhibition,[12],98.3% (active)
same,inhibition,[13],87.5% (active)
same,inhibition,[14],59.5% (active)
same,inhibition,[15],107% (active)
same,inhibition,[16],86.4% (active)
same,inhibition,[17],83.4% (active)
same,inhibition,[18],10.8%
same,inhibition,[19],66.5% (active)
Cc1ccc(Nc2ccccc2N)cc1,inhibition,[1],24.3%
same,inhibition,[2],22.9% (active)
same,inhibition,[3],6.8%
same,inhibition,[20],53.1% (active)
COc1ccc(S(=O)(=O)Nc2ccc3oc(C)c(C(C)=O)c3c2)cc1,inhibition,[1],32.3%
same,inhibition,[2],13.4% (active)
same,inhibition,[3],20.4% (active)
same,inhibition,[12],93% (active)
same,inhibition,[13],79.4% (active)
same,inhibition,[18],1.7%
same,inhibition,[19],20.7%
CC(C)(CNC(=O)c1ccc(Cl)c(S(=O)(=O)N2CCc3ccccc3C2)c1)N1CCOCC1,inhibition,[1],57.1% (active)
same,inhibition,[2],13.4% (active)
same,inhibition,[3],9%
same,inhibition,[8],7.77%
same,inhibition,[9],32.8% (active)
same,inhibition,[18],0.6%
same,inhibition,[19],38.9% (active)
COc1ccc(Nc2ncc(F)c(N3CCOCC3)n2)cc1,inhibition,[1],3.37%
same,inhibition,[2],-21.5%
same,inhibition,[3],-107%
same,activation,[21],16.1% (active)
same,activation,[22],1%
Cc1ccc(N/C=C/C(=O)c2ccccc2)cc1C,inhibition,[1],20.9%
same,inhibition,[2],13.8% (active)
same,inhibition,[3],-55.2%
same,activation,[23],1.51%
same,activation,[24],16.8% (active)
same,activation,[21],8.78%
same,activation,[22],1.25%
CCCOc1ccc(C(=O)NCCc2ccccc2)cc1,inhibition,[1],11.6%
same,inhibition,[2],-7.27%
same,inhibition,[3],-61.1%
same,activation,[23],1.59%
same,activation,[24],7.43% (active)
same,activation,[21],14.1% (active)
same,activation,[22],0.6%
c1ccc2[nH]c(-c3nc4ccccc4[nH]3)nc2c1,inhibition,[25],21.3%
same,inhibition,[26],8.39%
same,inhibition,[1],5.87%
same,inhibition,[2],-30%
same,inhibition,[3],-97.2%
same,inhibition,[20],58.4% (active)
same,activation,[23],1.09%
same,activation,[24],4.57%
O=c1oc(/C=C/c2ccccc2)nc2ccccc12,inhibition,[1],10.7%
same,inhibition,[2],-7.17%
same,inhibition,[3],-42.9%
same,activation,[21],14.4% (active)
same,activation,[22],0.58%
O=c1c2c(nc3cc(-c4cccc(Cl)c4)[nH]n13)CCCC2,inhibition,[1],21.9%
same,inhibition,[2],-3.1%
same,inhibition,[3],-108%
same,activation,[23],1.76%
same,activation,[24],9.19% (active)
same,activation,[21],13.8% (active)
same,activation,[22],1.15%
c1coc(CNc2ncnc3ccccc23)c1,inhibition,[1],40.4%
same,inhibition,[2],15.2% (active)
same,inhibition,[3],30.5% (active)
same,inhibition,[12],71.1% (active)
same,inhibition,[13],56.3%
same,inhibition,[18],4.88%
same,inhibition,[19],40.9% (active)
Cc1nc(CNS(=O)(=O)c2ccc(Oc3ccccc3)cc2)cs1,inhibition,[1],43.6% (active)
same,inhibition,[2],6.1%
same,inhibition,[3],12.1%
same,inhibition,[12],87.9% (active)
same,inhibition,[13],82.8% (active)
same,inhibition,[14],11%
same,inhibition,[15],44.6% (active)
same,inhibition,[16],43.7% (active)
same,inhibition,[17],37% (active)
same,inhibition,[18],1.48%
same,inhibition,[19],27%
Cc1csc(SCC(=O)Nc2sccc2C#N)n1,inhibition,[1],7.4%
same,inhibition,[2],-23.8%
same,inhibition,[3],-80.2%
same,activation,[23],1.59%
same,activation,[24],10.3% (active)
CCOc1ccc(-c2nnc(-c3ccco3)o2)cc1,inhibition,[1],43.7% (active)
same,inhibition,[2],13.6% (active)
same,inhibition,[3],-56.6%
same,activation,[21],15.5% (active)
same,activation,[22],0.7%
COc1cc(SC)ccc1C(=O)Nc1cc(C)ccn1,inhibition,[1],8.73%
same,inhibition,[2],-35.4%
same,inhibition,[3],-139%
same,activation,[23],1.02%
same,activation,[24],4.37%
same,activation,[21],17.2% (active)
same,activation,[22],1.05%
CCc1ccc(-n2c(SCc3cc(=O)n4cc(Br)ccc4n3)nc3[nH]ncc3c2=O)cc1,activation,[27],40.9% (active)
same,activation,[28],26.6% (active)
same,activation,[29],28.8% (active)
CNC(=S)N1N=C(c2ccccc2)CC1c1ccc(Br)cc1 (stereo not given),activation,[27],24.2% (active)
same,activation,[28],23.1% (active)
same,activation,[29],17.2%
O=C(O)Cc1sc(-c2ccccc2)nc1-c1cccs1,activation,[27],42.6% (active)
same,activation,[28],34.7% (active)
same,activation,[29],32.9% (active)
O=C(Nc1ccc(Cl)cn1)c1ccc2c(c1)OCCO2,inhibition,[1],26.7%
same,inhibition,[2],-3.07%
same,inhibition,[3],-103%
same,activation,[21],13.4% (active)
same,activation,[22],0.89%
